Reference: PubChem BioAssay (Tox21)
Records with an inconclusive call do not appear. A number with no mark means an inactive call. Calls come from the whole dose curve; as a rule, active = well fitted cell-killing curve with a large enough effect in the repeat runs; inconclusive = weak or mixed curves, or effect the other way; inactive = flat fitted curve, though single readings scatter.

Experiment: qHTS assay to identify small molecule agonists of the TGF-beta/Smad signaling pathway - cell viability counter screen (AID 1346829); note: top concentration of the series differs between compounds; nearly all actives have a fitted effect of over 45% in size
Details: SBE-bla HEK293T viability, CellTiter-Glo luminescence, 5 h; series mostly up to 76.8 µM; activity change, negative = cytotoxicity: at the top concentration
Text: National Center for Advancing Translational Sciences [NCATS]
NIH Chemical Genomics Center [NCGC]
U.S. Environmental Protection Agency [EPA]
National Institutes of Environmental Health Sciences [NIEHS]
National Toxicology Program [NTP]
U.S. Food and Drug Administration [FDA]
Transforming growth factor beta (TGF-beta) superfamily consists of a large number of structurally related dimeric proteins that act as hormones or local mediators in regulating a wide range of biological functions. This superfamily includes TGF-betas themselves, the bone morphogenetic proteins (BMPs) and the activins. These ligands induce oligomerization of serine/threonine receptor kinases and phosphorylate the cytoplasmic signaling molecules of Smad protein family. CellSensor SBE-bla HEK 293T cell line (Life Technologies, Carlsbad, CA), responsive to TGF-beta was used to screen Tox21 10K compound library for identification of agonists/antagonists of the Smad signaling pathway. This cell line contains a beta-lactamase reporter gene under control of the Smad binding element (SBE) stably integrated into HEK 293T cells. Also cytotoxicity of the compounds was tested in parallel by measuring the cell viability using CellTiter-Glo assay system in the same wells.
Tox21 Assay Protocol Summary:
SBE-bla HEK 293T cells were dispensed at 4,000/well in 6 uL of assay medium into black wall/clear-bottom 1536-well plates using a Multidrop Combi (ThermoFisher Scientific, Waltham, MA) dispenser. After the assay plates were incubated at 37 C and 5% CO2 for an overnight, 23 nL of compounds dissolved in DMSO, positive controls or DMSO only was transferred to the assay plate by a Pintool station (Kalypsys, San Diego, CA). The assay plates were incubated at 37 C and 5% CO2 for 5 hr. One uL of LiveBLAzer B/G FRET substrate (Life Technologies) was added using a Flying Reagent Dispenser (FRD, Aurora Discovery, San Diego, CA) and the plates were incubated at room temperature for 2 hr. Fluorescence intensity (405 nm excitation, 460 nm and 530 nm emissions) was measured using an Envision plate reader (PerkinElmer, Shelton, CT). For cytotoxicity read, 4 uL of CellTiter-Glo reagent (Promega Corporation, Madison, WI) was added to each well of the assay plates using FRD. After 30min incubation at room temperature, the luminescence intensity was measured using ViewLux plate reader (PerkinElmer).
% is set by controls: 0 for no effect and ±100 for the full control effect.

SMILES | activity change, negative = cytotoxicity
CC(C)C1=CC2=CC[C@@H]3[C@](C)(CCC[C@@]3(C)C(=O)O)[C@H]2CC1 | -6.36%
O=C(O)[C@@H](O)[C@H](O)[C@H](O)[C@@H](O)C(=O)O | -2.2% [at 35.3 µM]
COc1cc(Cl)ccc1Cl | 1.16%
NCCCN1CCN(CCCN)CC1 | 9.61%
OC[C@H]1O[C@@H](O[C@H]2[C@H](O)[C@@H](O)[C@H](O)O[C@@H]2CO)[C@H](O)[C@@H](O)[C@H]1O | 0.417%
CC(C)O | 8.4%
Cc1ccsc1C(=CCCN1CCC[C@@H](C(=O)O)C1)c1sccc1C | -1.29% [at 35.3 µM]
NC(Cc1ccc(F)cc1)C(=O)O (stereo not given) | 4.18% [at 6.97 µM]
CO[C@@]1(NC(=O)CSCC#N)C(=O)N2C(C(=O)O)=C(CSc3nnnn3C)CS[C@@H]21 | -9.42% [at 35.3 µM]
O=C1CCCc2ccccc21 | 2.98%
Clc1cccc(-c2cc(Cl)cc(Cl)c2)c1 | -11.4%
CN1C(=O)CC(c2ccccc2)C1=O (stereo not given) | 2.88% [at 35.3 µM]
O=C1Nc2ccc([N+](=O)[O-])cc2C1=O | -1.28%
COc1ccccc1OCC(O)COC(N)=O (stereo not given) | 11% [at 35.3 µM]
NS(=O)(=O)c1cc(-c2nn[nH]n2)c(NCc2cccs2)cc1Cl | 2.17% [at 35.3 µM]
C=CCCCCCCCCO | -1.4%
CC(=O)N[C@@H](CC(C)C)C(=O)O | -0.593% [at 35.3 µM]
Oc1ccccc1C=NCc1ccccc1 | 24.5% [at 35.3 µM]
COC(=O)C(C)O (stereo not given) | 0.0051%
COc1nc(C)nc(NC(=O)NS(=O)(=O)c2ccccc2OCCCl)n1 | 5.35%

SMILES | activity change, negative = cytotoxicity
Cc1ccc(C)c(N)c1 | -13.5%
CCOc1ccc(NS(=O)(=O)c2ccc(N)cc2)nn1 | -0.93% [at 35.3 µM]
CCN[C@H]1CN(CCCOC)S(=O)(=O)c2sc(S(N)(=O)=O)cc21 | 18.4% [at 35.3 µM]
CC1(C)O[C@@H]2C[C@H]3[C@@H]4CCC5=CC(=O)CC[C@]5(C)[C@@]4(F)[C@@H](O)C[C@]3(C)[C@]2(C(=O)CCl)O1 | 11.2% [at 35.3 µM]
CC(=O)N(CC(O)CN(C(C)=O)c1c(I)c(C(=O)NCC(O)CO)c(I)c(C(=O)NCC(O)CO)c1I)c1c(I)c(C(=O)NCC(O)CO)c(I)c(C(=O)NCC(O)CO)c1I (stereo not given) | 2.98% [at 35.3 µM]
CCC(=O)O[C@]1(C(=O)SCF)[C@H](C)C[C@H]2[C@@H]3C[C@H](F)C4=CC(=O)C=C[C@]4(C)[C@@]3(F)[C@@H](O)C[C@@]21C | -4.56% [at 35.3 µM]
COC(=O)/C=C(/C)N | 0.146% [at 35.3 µM]
O=C1CCCCCCCCCCC(=O)OCCO1 | -6.12%
CC/C=C\CCOC(=O)C(C)C | -5.47%
C/C(=N\O)[C@@H](C)NCC(C)(C)CN[C@H](C)/C(C)=N/O | 5.89% [at 35.3 µM]
OCc1ccccc1O | 12.1% [at 35.3 µM]
CN1CCN(c2c(F)cc3c(=O)c(C(=O)O)cn4c3c2SCC4)CC1 | 5.19% [at 35.3 µM]
CCC(=O)c1ccc2c(c1)N(CCCN(C)C)c1ccccc1S2 | 1.88% [at 35.3 µM]
O=Cc1ccc(O)c(O)c1O | -12.3% [at 35.3 µM]
CCOC(=O)C(Br)c1ccccc1 (stereo not given) | -18.7%
CCCCCCCCCC/C=C/C#N | -4.5%
CN(C)CCOc1ccccc1Cc1ccccc1 | -0.358% [at 35.3 µM]
Cc1cc(S(=O)(=O)O)c(N)cc1Cl | 5.31%
CO[Si](C)(C)OC | -22.6%
CCOc1ccc(OCC)c(Cl)c1 | 0.426%
